Test in all cases: NCI-60 one-dose screen, 48 h (100 = growth as untreated, 0 = no growth, -100 = all killed)
Conditions in all cases: 10 µM unless noted

Assay [1] concerns DU-145 prostate.
For assay [2], the system named is K-562 leukemia.
The test system of assay [3] is MALME-3M melanoma.
In assay [4] the test system is MDA-MB-231 breast.
Assay [5] has as its system RXF 393 renal.
For assay [6], the system named is SF-268 CNS.
Assay [7] deals with SF-295 CNS.
The test system of assay [8] is SF-539 CNS.
In assay [9] the test system is UACC-257 melanoma.
In assay [10] the test system is M14 melanoma.
For assay [11], the system named is HCT-15 colon.
For assay [12], the system named is HT29 colon.
For assay [13], the system named is SNB-75 CNS.
The test system of assay [14] is SNB-19 CNS.
Assay [15] concerns U251 CNS.
For assay [16], the system named is PC-3 prostate.
Assay [17] relates to SK-MEL-5 melanoma.
In assay [18] the test system is UACC-62 melanoma.
For assay [19], the system named is LOX IMVI melanoma.
Assay [20] has as its system SK-MEL-28 melanoma.

Compounds without any hit were thinned out: in the full panel of roughly 83,000, 20% have a hit.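 Note: values are percent growth. 100 is the growth of untreated cells, values between 100 and 0 indicate rising inhibition; between -100 and 0 indicates cell death.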 Unmarked numbers belong to inactive results. Activity calls are given as the source filed them. The calls were made as follows: active = growth percent below 10; inactive = the rest.

For the compound `O=C1C=CC2(NN=C(c3ccccc3)N2c2ccccc2)c2cccc(O)c21` (stereo not given), the growth in assay [1] was 35.7%; in [2], 28.6%; in [3], 11.6%; in assay [4] it was 75.6%; in [5], 120%; in [6], 49.4%. The growth was 17.1% in assay [7]; 25.4% in assay [8]; 3.12% (active) in [9]; 8.81% (active) in [10]; 16.8% in [11]; 44.3% in assay [12]. In addition, the growth in assay [13] is 19.9%; in assay [14], 32%; in [15] it was 11.2%; in assay [16], 36%; in assay [17], -91.5% (active); in [18], -50.4% (active). The growth in assay [19] is -5.86% (active); in assay [20], 38.2%.

As for `N#Cc1ccc(-n2nnc3ccccc32)cc1C#N`, the growth in [1] is 93.5%; in assay [2], 93%; in [3], 96.6%; in assay [4] it was 111%; in assay [5], 100%; in assay [6], 105%. Moreover, the growth in assay [7] is 91.5%; in assay [8] it was 101%; in assay [9] it was 89.4%; in assay [10] it was 106%; in [11], 99.8%; in assay [12], 108%. Moreover, the growth was 121% in [13]; 112% in assay [14]; 91.3% in assay [15]; 101% in assay [16]; 97.6% in [17]; 94.5% in assay [18]. Besides, the growth in assay [19] was 99.4%; in assay [20], 104%.

In the case of `COC(=O)[C@H](C)NC(=O)[C@@H](OC)[C@@H]1Cc2cc3cc(OC4CC(OC5CC(O)C(O)C(C)O5)C(O)C(C)O4)c(C)c(O)c3c(O)c2C(=O)[C@H]1OC1CC(OC2CC(OC3CC(C)(O)C(O)C(C)O3)C(O)C(C)O2)C(O)C(C)O1` (stereo not given in full), the growth in [1] is 13.2%; in assay [2] it was 7.1% (active); in assay [3], -49.3% (active); in assay [4], 18.4%; in assay [5], -70.3% (active); in assay [6], 14.1%. Further, the growth was 3.96% (active) in assay [7]; -33.2% (active) in assay [8]; -0.386% (active) in assay [9]; -23.9% (active) in assay [10]; 19.3% in assay [11]; 3.99% (active) in [12]. The growth in assay [13] is -63.8% (active); in assay [14], 8.48% (active); in assay [15] it was 7.45% (active); in assay [16] it was 8.21% (active); in assay [17] it was -67.4% (active); in [18] it was -52.8% (active). Besides, the values for the growth in [19] and in assay [20] were -27.4% (active) and -37.7% (active), respectively.

As for `C[C@@H](Nc1cc(F)cc(F)c1)c1cc(C(=O)N(C)C)cc2c(=O)cc(N3CCOCC3)oc12`, the growth in [1] is 68.2%; in [2], 87.6%; in [3], 68.9%; in assay [4], 82.4%; in assay [5] it was -16.4% (active); in [6] it was 56.8%. Moreover, the growth in [7] is 14.8%; in [8], 24.1%; in assay [9], 35.2%; in assay [10] it was 69.2%; in [11] it was 84%; in [12], 23.9%. Also, the growth in assay [13] is -8.61% (active); in assay [14] it was 64.1%; in [15] it was 61.4%; in assay [16], 29%; in assay [17], 73.2%; in assay [18], 11.3%. The growth in [19] is 48.2%; in assay [20], 46.3%.

As for `CNC(=O)c1cc(COc2nnc(Nc3ccc(Cl)cc3)c3ccoc23)ccn1`, the growth was 31.9% in assay [1]; 69.7% in assay [2]; 22.4% in assay [3]; 18.5% in assay [4]; 43.1% in assay [5]; 14.2% in [6]. Besides, the growth is 10.4% in [7]; -65.6% (active) in assay [8]; 33.3% in [9]; 78.9% in assay [10]; 70.1% in assay [11]; 71% in assay [12]. For the same compound, the growth was -39.3% (active) in assay [13]; 19.6% in [14]; 15.1% in assay [15]; 34.5% in [16]; -0.858% (active) in [17]; 47.8% in assay [18]. The values for the growth in [19] and in assay [20] were 15.5% and 52.5%, respectively.

Regarding `COc1cc2c(cc1OCCCN1Cc3ccc(OCCCCC(=O)N4CCC(CCN5CCCC5)CC4)cc3C1)N=C(N)C21CCCC1`, the growth in [1] was 95.2%; in assay [2] it was 4.85% (active); in assay [3] it was 44%; in [4], 87.1%; in [5], 90.2%; in [6], 85.8%. Further, the growth in assay [7] is 101%; in assay [8], 54.7%; in [9], 85.1%; in assay [10], 58.2%; in assay [11], 102%; in assay [12], 9.48% (active). For the same compound, the growth is 60.3% in assay [13]; 103% in assay [14]; 79.2% in assay [15]; 79.9% in assay [16]; 55.3% in assay [17]; 106% in [18]. Further, the growth in assay [19] is 64%; in assay [20], 97.9%.

In the case of `CN1CCC(COc2cnc(-c3cccc(Cn4nc(-c5cccc(C#N)c5)ccc4=O)c3)nc2)CC1`, the growth in assay [1] is 77.8%; in assay [2], 3.04% (active); in assay [3] it was 48.4%; in assay [4], 57.3%; in assay [5], 87.7%; in assay [6], 67.2%. Further, the growth in assay [7] was 54.5%; in [8], 33.5%; in assay [9] it was -27.5% (active); in assay [10], 39%; in assay [11], 12.4%; in [12] it was -38.5% (active). In addition, the growth in assay [13] is 72.9%; in assay [14] it was 78.2%; in [15], 16.4%; in [16], 67.8%; in assay [17], 43.2%; in assay [18] it was 95.1%. In addition, the growth in assay [19] was 34.2%; in [20] it was -13.2% (active).

With `Cc1cc(Nc2cc(N3CCN(C)CC3)nc(Sc3ccc(NC(=O)C4CC4)cc3)n2)n[nH]1`, the growth is 55.7% in [1]; 8.47% (active) in assay [2]; 29.3% in assay [3]; 37.1% in assay [4]; -18.7% (active) in [5]; 48.6% in assay [6]. Further, the growth in assay [7] was 32.7%; in [8], 9.92% (active); in assay [9], 18.1%; in assay [10], 22.3%; in assay [11], 40.2%; in [12], 0.79% (active). Also, the growth in assay [13] was 0.133% (active); in assay [14] it was 46.8%; in assay [15], 30%; in assay [16] it was 35.2%; in assay [17], 9.58% (active); in assay [18], 13%. Also, the values for the growth in [19] and in assay [20] were -69.2% (active) and 34.4%, respectively.

Values taken from PubChem BioAssay (NCI).
